Hits are enriched below; roughly 0.51% of the tested compounds scored in any of these assays.
E coli growth-1 – inhibitors of Escherichia coli growth. OD600 absorbance (no concentration beside the values). OD600, 23 h; hits give low values. hit rate 0.21% among 330,000. AID 1053175;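 active means OD600 absorbance below the run mean of sample wells minus 3.6 SD, in any replicate, cut at about 0.56 in these data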
Tat transport – inhibitors of E. coli Tat protein transport; hit rate 0.036% among 340,000; AID 488895; E. coli MC4100 TorA-mCherry Tat export, fluorescence; inhibition, % at 10 µM;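 active means mean replicate inhibition at least 50% and at least half of replicates individually reaching 50%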;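 further: exported cargo escapes ClpAP degradation while cytoplasmic cargo is degraded and loses fluorescence; 0% = median of neutral control wells and 100% = median of NaSCN control wells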
phage Ecoli inh – E. coli growth loss with phage present | AID 651602 | inhibition, % at 11.9 µM | growth absorbance | hit rate 0.26% among 360,000; in the data active means inhibition above about 11%
E coli growth-2 – counter-screen for AddAB inhibitors: E. coli growth inhibition. hit rate 0.27% among 330,000. E. coli V3065 growth, OD600 absorbance, 18 h. inhibition, % at 11.9 µM;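 active means inhibition above the campaign's mean inhibition across all tested compounds plus 3 SD, cut at about 9.9% in these data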;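 further: uninfected addAB+ strain grown without phage in ampicillin broth; 0% = DMSO wells and 100% = ciprofloxacin 0.95 µg/ml wells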
AddAB inh – less growth of phage-infected E. coli with AddAB; inhibition, % at 11.9 µM; hit rate 0.29% among 330,000; E. coli expressing H. pylori AddAB, absorbance growth; in the data active means inhibition above about 12%;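 further: 0% = vehicle wells of infected cells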
RecBCD conf – confirmation: growth loss of phage-infected RecBCD+ E. coli (RecBCD inhibitor screen); shares compounds with phage Ecoli inh; hit rate 45% among 890; inhibition, % at 11.9 µM; E. coli V66 + T4 2- phage, growth OD;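 active means mean inhibition over triplicates exceeding the hit threshold derived in the original primary screen, cut at about 11% in these data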
Ecoli viability – inhibits E. coli viability, flagging RecBCD hits as nonselective; shares compounds with phage Ecoli inh; hit rate 29% among 890; inhibition, % at 11.9 µM; absorbance (OD) growth; in the data active means inhibition above about 20%;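 further: E. coli strain V66 grown with compound alone and no phage infection; 0% = bacteria with DMSO vehicle only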
AddAB phage OD – growth loss of phage-infected AddAB E. coli, RecBCD counter-screen | E. coli expressing H. pylori AddAB + T4 phage, OD growth; gene 2 mutant T4, recBCD-deleted host | inhibition, % at 11.9 µM | hit rate 45% among 890 | shares compounds with phage Ecoli inh;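 active means mean inhibition above the solvent-only control wells' mean plus 3 SD, cut at about 22% in these data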;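 further: higher means less bacterial growth from phage killing when AddAB is blocked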
The depositor's hits bear a star.

How did CCC(C)C1NC(=O)C(CC(C)C)NC(=O)C(Cc2ccccc2)NC(=O)C(Cc2ccccc2)NC(=O)C2CCCN2C(=O)C2CCCN2C(=O)C(C(C)C)NC(=O)C(CC(C)C)NC(=O)C(C(C)CC)NC1=O (stereo not given) do in these assays?
E coli growth-1: 0.712

What do the screens show for `CCc1cccc2c1Sc1ccccc1CC2N1CCNCC1` (stereo not given)?
E coli growth-1: 0.61; Tat transport: -4.4; phage Ecoli inh: 3.4; E coli growth-2: 1.4; AddAB inh: 3.5

Results for CCOC(=O)c1c(C)[nH]c(C(=O)N/N=C\c2ccccc2O)c1C ?
Tat transport: 7.3; phage Ecoli inh: 17.1*; E coli growth-2: -3.1; AddAB inh: 6.0; RecBCD conf: 5.3; Ecoli viability: 7.2; AddAB phage OD: 8.5

Results for CC(C)(C)c1nnc(N/N=C/c2cc(Br)ccc2O)n(N)c1=O ?
Tat transport: -19.8; phage Ecoli inh: 11.6*; E coli growth-2: 3.5; AddAB inh: 12.0; RecBCD conf: 6.4; Ecoli viability: 10.4; AddAB phage OD: 27.7*

What do the screens show for `O=C(Nc1ccc(F)cc1)Nc1cc(OCC(F)(F)F)cc(OCC(F)(F)F)c1`?
E coli growth-1: 0.676; Tat transport: -6.2; phage Ecoli inh: 11.5*; E coli growth-2: 2.6; AddAB inh: 3.7; RecBCD conf: 1.6; Ecoli viability: 2.9; AddAB phage OD: 5.8

Results for COc1ccccc1N1CCN(Cc2cc(Br)c(O)c3ncccc23)CC1 ?
E coli growth-1: 0.803; Tat transport: -4.1; phage Ecoli inh: 11.6*; E coli growth-2: 12.2*; AddAB inh: 10.4; RecBCD conf: 4.1; Ecoli viability: 6.9; AddAB phage OD: -3.3

Results for S=C(NCc1ccccn1)NN=Cc1ccccn1 ?
Tat transport: -0.1; phage Ecoli inh: 17.6*; RecBCD conf: 13.6*; Ecoli viability: 15.9; AddAB phage OD: 15.8

Results for CCCC(=O)NC(c1cccc([N+](=O)[O-])c1)c1ccc2cccnc2c1O (stereo not given) ?
phage Ecoli inh: 23*; RecBCD conf: 16*; Ecoli viability: 20*; AddAB phage OD: 26*

How did O=C(O)c1ccnc(Cl)c1 do in these assays?
E coli growth-1: 0.65; Tat transport: -7.3; phage Ecoli inh: 1.0; E coli growth-2: -1.0; AddAB inh: 0.8

What do the screens show for `CCc1ccc(NC(=O)NNC(=O)c2ccc3ccccc3c2O)cc1`?
E coli growth-1: 0.702; Tat transport: -7.2; phage Ecoli inh: 13.1*; RecBCD conf: 9.0; Ecoli viability: 9.8; AddAB phage OD: 8.5

Results for CC(C)C(CN(N=O)C(Cc1ccccc1)CN(C)N=O)N(CCc1ccccc1)N=O (stereo not given) ?
E coli growth-1: 0.706

What do the screens show for `C(=N\Nc1nncc2ccccc12)/c1ccccn1`?
Tat transport: -7.0; phage Ecoli inh: 19.3*; E coli growth-2: 10.2*; AddAB inh: 9.0; RecBCD conf: 20.4*; Ecoli viability: 27.1*; AddAB phage OD: 23.7*

How did Oc1ccc(CN2CCN(Cc3ccccc3)CC2)c2cccnc12 do in these assays?
E coli growth-1: 0.687; Tat transport: 7.1; phage Ecoli inh: 6.3; E coli growth-2: 2.9; AddAB inh: 3.2

What do the screens show for `CC(C)N=C(N)N=C(N)Nc1ccc(Cl)cc1`?
E coli growth-1: 0.637; Tat transport: 15.3; phage Ecoli inh: 6.4; E coli growth-2: 3.8; AddAB inh: -1.6

Results for COC(=O)[C@@]12CCCN1C(c1ccc(-c3ccc(Cl)c(Cl)c3)c(OC)c1)C1C(=O)N(C)C(=O)C12 (stereo not given in full) ?
E coli growth-1: 0.73

What do the screens show for `Cc1cc2oc(=O)cc(CN(C)Cc3cccc(F)c3)c2cc1Cl`?
E coli growth-1: 0.67; Tat transport: 14.9; phage Ecoli inh: 0.5; E coli growth-2: 2.0; AddAB inh: -0.6

How did O=C1C(=Cc2ccco2)N=C(N2CCCCC2)N1c1ccccc1 do in these assays?
E coli growth-1: 0.7

Results for CCOC(=O)c1c[nH]c2c([N+](=O)[O-])cc(OC)cc2c1=O ?
E coli growth-1: 0.455*; Tat transport: -2.0; phage Ecoli inh: 12.4*; RecBCD conf: 6.5; Ecoli viability: 10.4; AddAB phage OD: 44.2*

How did CN(C)CCNc1cccc2sc3ccc(O)cc3c(=O)c12 do in these assays?
phage Ecoli inh: 13.4*; RecBCD conf: -2.5; Ecoli viability: -2.9; AddAB phage OD: 3.4

How did Oc1ccc(Cl)cc1Sc1cc(Cl)ccc1O do in these assays?
Tat transport: -5.0; phage Ecoli inh: 12.1*; RecBCD conf: 9.4; Ecoli viability: 13.5; AddAB phage OD: 9.4

How did O=C(NN=Cc1cccs1)c1cccs1 do in these assays?
E coli growth-1: 0.64

How did COc1cc(C=NN=C(N)c2nonc2N)ccc1O do in these assays?
E coli growth-1: 0.656

How did O=c1[nH]nnc2c1ncn2C1OC(CO)C(O)C1O (stereo not given) do in these assays?
phage Ecoli inh: 16.5*; RecBCD conf: 23.3*; Ecoli viability: 16.6; AddAB phage OD: 28.3*

How did Cc1cc(C)nc(NS(=O)(=O)c2ccc(N=NN(C)C)cc2)n1 do in these assays?
E coli growth-1: 0.677; Tat transport: -12.4; phage Ecoli inh: 0.8; E coli growth-2: -0.1; AddAB inh: 3.3

How did Fc1ccccc1CNC(=S)Nc1cccc(C(F)(F)F)c1 do in these assays?
E coli growth-1: 0.63; Tat transport: -3.1; phage Ecoli inh: 10.9*; E coli growth-2: 6.7; AddAB inh: 9.1; RecBCD conf: 7.4; Ecoli viability: 8.1; AddAB phage OD: 9.8

How did CCOc1ccccc1N1CCN(Cc2cccc(OC)c2O)CC1 do in these assays?
E coli growth-1: 0.656; Tat transport: -15.7; phage Ecoli inh: 1.5; E coli growth-2: 2.6; AddAB inh: 3.2

Results for CCNC(=S)Nc1ccc(Cl)c(C(F)(F)F)c1 ?
E coli growth-1: 0.605; Tat transport: 5.9; phage Ecoli inh: 12.4*; E coli growth-2: 7.2; AddAB inh: 6.9; RecBCD conf: 4.1; Ecoli viability: 4.2; AddAB phage OD: 11.5

How did CCN(CC)c1ccc(/C=N/Nc2nc3ccccc3[nH]2)c(O)c1 do in these assays?
Tat transport: -6.9; phage Ecoli inh: 14.8*; E coli growth-2: 1.8; AddAB inh: -0.9; RecBCD conf: 7.6; Ecoli viability: 12.8; AddAB phage OD: 16.2

Results for CC(=O)c1ccc(NS(=O)(=O)c2ccc(N)cc2)cc1 ?
E coli growth-1: 0.683; Tat transport: -2.1; phage Ecoli inh: 3.6; E coli growth-2: 1.9; AddAB inh: 4.4

How did CC1CN(C(C)CO)C(=O)c2cccc(NC(=O)Nc3ccccc3)c2OC1CN(C)C(=O)Nc1ccc(C(F)(F)F)cc1 (stereo not given) do in these assays?
E coli growth-1: 0.718
